# Results filed as inconclusive are left out. Activity calls are given as the source filed them. Calls come from the whole dose curve.
# Molecular target: Acetylcholinesterase (Homo sapiens) (UniProt P22303)
# Assay: Acetylcholinesterase (AChE) small molecule antagonists: colormetric cell-based qHTS assay (AID 1347395); note: nearly all actives have a fitted effect of over 30% in size
# Settings: SH-SY5Y cells AChE activity, colorimetric (Ellman); series mostly up to 115 µM; activity, negative = inhibition: at the top concentration
# Outline: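 In this cell-based qHTS, attached SH-SY5Y cells were treated with test chemicals for 30 min, after which acetylthiocholine hydrolysis was followed by DTNB colour development over 90 min at 37 C.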
# % is set by controls: 0 for no effect and ±100 for the full control effect.
# Chain of Acetylcholinesterase (Homo sapiens) (P22303 whole entry, looked up): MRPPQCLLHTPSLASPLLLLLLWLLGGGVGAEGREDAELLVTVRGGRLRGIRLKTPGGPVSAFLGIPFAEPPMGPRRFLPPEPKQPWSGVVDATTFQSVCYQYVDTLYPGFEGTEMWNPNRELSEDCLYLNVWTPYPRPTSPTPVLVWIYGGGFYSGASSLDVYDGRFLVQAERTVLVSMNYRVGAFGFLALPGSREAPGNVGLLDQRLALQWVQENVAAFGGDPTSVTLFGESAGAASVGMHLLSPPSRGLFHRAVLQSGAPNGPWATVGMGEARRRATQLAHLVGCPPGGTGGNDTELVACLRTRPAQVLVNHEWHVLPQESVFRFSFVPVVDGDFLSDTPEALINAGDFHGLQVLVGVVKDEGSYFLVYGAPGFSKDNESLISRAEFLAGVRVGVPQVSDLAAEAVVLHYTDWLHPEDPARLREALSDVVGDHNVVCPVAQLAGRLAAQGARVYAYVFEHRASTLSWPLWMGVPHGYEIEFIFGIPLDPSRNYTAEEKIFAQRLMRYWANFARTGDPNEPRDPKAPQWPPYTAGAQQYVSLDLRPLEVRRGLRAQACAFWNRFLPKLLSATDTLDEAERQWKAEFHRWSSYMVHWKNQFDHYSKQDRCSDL
Compound,"activity, negative = inhibition",outcome
O=C(O)COc1ccc2ccccc2c1,-1.66% (inactive),
COc1cc(OC)c2ccc(=O)oc2c1,-1.68% (inactive),
CCCCCCCCCCC=O,-1.55% (inactive),
N#Cc1ccc(C2CCCc3cncn32)cc1 (stereo not given),-1.44% [at 52.9 µM] (inactive),
O=C(O)Cc1ccc(CCNS(=O)(=O)c2ccc(Cl)cc2)cc1,0.44% [at 52.9 µM] (inactive),
NCCCN1CCOCC1,-9% (inactive),
CCCCC(CC)C(=O)OC(C)C (stereo not given),0.055% (inactive),
CCCc1ccc(N)cc1,-0.896% (inactive),
CO[Si](CCCNCCC[Si](OC)(OC)OC)(OC)OC,2.14% (inactive),
O=C(O)[C@@H]1[C@H]2C[C@H]3c4[nH]c5ccccc5c4CCN3C[C@@H]2CC[C@@H]1O,-4.44% [at 52.9 µM] (inactive),
CN(C)CCCOc1nn(Cc2ccccc2)c2ccccc12,4.63% [at 52.9 µM] (inactive),
C=C(C)c1ccccc1,-0.269% (inactive),
C=C(C)C(=O)OCC,-1.74% (inactive),
Nc1ccccc1O,-0.307% (inactive),
O=C1OC(CN2CCOCC2)CN1/N=C/c1ccc([N+](=O)[O-])o1 (stereo not given),-1.08% [at 52.9 µM] (inactive),
O=C(O)c1ccc(O)c(O)c1,-1.43% (inactive),
Cc1onc(-c2c(Cl)cccc2Cl)c1C(=O)N[C@@H]1C(=O)N2[C@@H]1SC(C)(C)[C@@H]2C(=O)O,-0.784% [at 52.9 µM] (inactive),
CCOC(=O)CC(C)O (stereo not given),0.102% (inactive),
Cc1ccnc(N)c1,4.19% (inactive),
Cc1cccc(N(C)C)c1,-4.99% (inactive),

Compound,"activity, negative = inhibition",outcome
CC/C=C\CCCCO,-0.769% (inactive),
C/C(=C\C(C)CC(C)CC(C)C)C1CC(=O)OC1=O (stereo not given),1.3% (inactive),
CC(=O)OCC(=O)[C@@]12OC(C)(C)O[C@@H]1C[C@H]1[C@@H]3C[C@H](F)C4=CC(=O)C=C[C@]4(C)[C@@]3(F)[C@@H](O)C[C@@]12C,2.72% [at 52.9 µM] (inactive),
CC(=O)NO,-0.421% [at 52.9 µM] (inactive),
CN1CCCN=C1COC(=O)C(O)(c1ccccc1)C1CCCCC1 (stereo not given),-1.77% [at 52.9 µM] (inactive),
CC12CCC(C(=O)C1=O)C2(C)C (stereo not given),-0.824% (inactive),
O=C1CCCCCCCCCCC(=O)OCCO1,-1.77% (inactive),
CC(C)(C)c1ccc(-c2ccc(C(C)(C)C)cc2)cc1,-0.505% (inactive),
CCCCC(CC)COC(=O)c1ccccc1O (stereo not given),1.06% [at 52.9 µM] (inactive),
CCC1(C)NC(=O)NC1=O (stereo not given),-0.346% (inactive),
CN1CCCC1,0.283% (inactive),
CCC(=O)C(=O)CC,4.04% (inactive),
CCOc1ccccc1O[C@H](c1ccccc1)[C@H]1CNCCO1,,inactive
CC(C)(C)c1ccc(N)cc1,0.508% (inactive),
COc1ccccc1OCC(O)CN1CCN(CC(=O)Nc2c(C)cccc2C)CC1 (stereo not given),-1.59% [at 52.9 µM] (inactive),
O=C1NC(=O)c2cc([N+](=O)[O-])ccc21,-10.8% (inactive),
CC(=N\O)/C(C)=N/O,0.631% (inactive),
C1=CCC2CC=CC2C1 (stereo not given),0.307% (inactive),
Nc1nnc(-c2ccc([N+](=O)[O-])o2)o1,2.51% (inactive),
CC(C)(C)c1ccccc1,0.372% (inactive),

# Molecular target: Acetylcholinesterase (Homo sapiens) (UniProt P22303)
# Assay: Acetylcholinesterase (AChE) small molecule antagonists: enzyme-based qHTS assay (AID 1347397); note: nearly all actives have a fitted effect of over 55% in size
# Settings: Potency: AChE enzyme activity inhibition; outcome: AChE enzyme activity inhibition; series mostly up to 115 µM; activity change, negative = inhibition: at the top concentration
# Outline: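 rhAChE 50 mU/mL (dispensed) + cpd or DMSO, 30 min RT; add DTNB/acetylthiocholine cocktail, 10 min RT; colorimetric thiocholine readout. qHTS, 1536-well format.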
Compound,"activity change, negative = inhibition",outcome
O=C(O)COc1ccc2ccccc2c1,-2.84% (inactive),
COc1cc(OC)c2ccc(=O)oc2c1,-0.433% (inactive),
CCCCCCCCCCC=O,0.136% (inactive),
N#Cc1ccc(C2CCCc3cncn32)cc1 (stereo not given),0.619% [at 53 µM] (inactive),
O=C(O)Cc1ccc(CCNS(=O)(=O)c2ccc(Cl)cc2)cc1,1.11% [at 53 µM] (inactive),
NCCCN1CCOCC1,1.33% (inactive),
CCCCC(CC)C(=O)OC(C)C (stereo not given),1.55% (inactive),
CCCc1ccc(N)cc1,1.92% (inactive),
CO[Si](CCCNCCC[Si](OC)(OC)OC)(OC)OC,0.681% (inactive),
O=C(O)[C@@H]1[C@H]2C[C@H]3c4[nH]c5ccccc5c4CCN3C[C@@H]2CC[C@@H]1O,0.139% [at 53 µM] (inactive),
CN(C)CCCOc1nn(Cc2ccccc2)c2ccccc12,2.98% [at 53 µM] (inactive),
C=C(C)c1ccccc1,0.136% (inactive),
C=C(C)C(=O)OCC,0.682% (inactive),
Nc1ccccc1O,4.2% (inactive),
O=C1OC(CN2CCOCC2)CN1/N=C/c1ccc([N+](=O)[O-])o1 (stereo not given),4.04% [at 53 µM] (inactive),
O=C(O)c1ccc(O)c(O)c1,0.682% (inactive),
Cc1onc(-c2c(Cl)cccc2Cl)c1C(=O)N[C@@H]1C(=O)N2[C@@H]1SC(C)(C)[C@@H]2C(=O)O,0.546% [at 53 µM] (inactive),
CCOC(=O)CC(C)O (stereo not given),-0.954% (inactive),
Cc1ccnc(N)c1,-2.5% (inactive),
Cc1cccc(N(C)C)c1,-0.273% (inactive),

Compound,"activity change, negative = inhibition",outcome
CC/C=C\CCCCO,0.138% (inactive),
C/C(=C\C(C)CC(C)CC(C)C)C1CC(=O)OC1=O (stereo not given),0.409% (inactive),
CC(=O)OCC(=O)[C@@]12OC(C)(C)O[C@@H]1C[C@H]1[C@@H]3C[C@H](F)C4=CC(=O)C=C[C@]4(C)[C@@]3(F)[C@@H](O)C[C@@]12C,-0.97% [at 53 µM] (inactive),
CC(=O)NO,-1.08% [at 53 µM] (inactive),
CN1CCCN=C1COC(=O)C(O)(c1ccccc1)C1CCCCC1 (stereo not given),-1.24% [at 53 µM] (inactive),
CC12CCC(C(=O)C1=O)C2(C)C (stereo not given),-0.849% (inactive),
O=C1CCCCCCCCCCC(=O)OCCO1,1.81% (inactive),
CC(C)(C)c1ccc(-c2ccc(C(C)(C)C)cc2)cc1,-0.0015% (inactive),
CCCCC(CC)COC(=O)c1ccccc1O (stereo not given),0.273% [at 53 µM] (inactive),
CCC1(C)NC(=O)NC1=O (stereo not given),0.0568% (inactive),
CN1CCCC1,-0.129% (inactive),
CCC(=O)C(=O)CC,0.689% (inactive),
CCOc1ccccc1O[C@H](c1ccccc1)[C@H]1CNCCO1,,inactive
CC(C)(C)c1ccc(N)cc1,0.681% (inactive),
COc1ccccc1OCC(O)CN1CCN(CC(=O)Nc2c(C)cccc2C)CC1 (stereo not given),1.41% [at 53 µM] (inactive),
O=C1NC(=O)c2cc([N+](=O)[O-])ccc21,-1.91% (inactive),
CC(=N\O)/C(C)=N/O,0.516% (inactive),
C1=CCC2CC=CC2C1 (stereo not given),-1.36% (inactive),
Nc1nnc(-c2ccc([N+](=O)[O-])o2)o1,12.5% (inactive),
CC(C)(C)c1ccccc1,1.02% (inactive),
